TMEM16A act: activates or potentiates the mouse TMEM16A chloride channel | AID 623877 | Q8BHY3 | HEK293 TMEM16A/YFP-H148Q/I152L, iodide quench fluorescence; hits give low values | B-score at 10 µM | actives 0.3% (n = 340,000);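 active means fluorescence-ratio B-score plate-corrected deviation score at least 3 library SD below zero, with starting fluorescence score within 5 deviations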;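 further: channel opened by trigger with iodide after compound preincubation; score built on the fluorescence ratio of max minus min over baseline; more negative score means more quench and so TMEM16A activation or potentiation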
DAGLB inhibitor: blocks human DAGLB lipase activity; actives 0.059% (n = 340,000); inhibition, % at 5.17 µM; AID 504411; Q8NCG7; HEK293T DAGLB membrane lysate, EnzChek fluorogenic substrate; in the data active means inhibition above about 34%;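 further: 0% = enzyme with vehicle and 100% = wells lacking enzyme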
ABCB6 inh 2: human ABCB6 transporter inhibition; fluorescence ratio to DMSO, % at 10 µM; AID 602162; Q9NP58; K562-ABCB6 porphyrin accumulation, flow cytometry, 1 h; hits give low values; actives 0.19% (n = 360,000);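 active means fluorescence ratio to DMSO below 75%, the collection mean minus 3 SD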;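 further: signal is porphyrin accumulated inside mitochondria; 100% equals median channel fluorescence of DMSO control wells; lower ratio means ABCB6 inhibition with less porphyrin fluorescence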
Target sequence (Q9NP58 whole entry, looked up): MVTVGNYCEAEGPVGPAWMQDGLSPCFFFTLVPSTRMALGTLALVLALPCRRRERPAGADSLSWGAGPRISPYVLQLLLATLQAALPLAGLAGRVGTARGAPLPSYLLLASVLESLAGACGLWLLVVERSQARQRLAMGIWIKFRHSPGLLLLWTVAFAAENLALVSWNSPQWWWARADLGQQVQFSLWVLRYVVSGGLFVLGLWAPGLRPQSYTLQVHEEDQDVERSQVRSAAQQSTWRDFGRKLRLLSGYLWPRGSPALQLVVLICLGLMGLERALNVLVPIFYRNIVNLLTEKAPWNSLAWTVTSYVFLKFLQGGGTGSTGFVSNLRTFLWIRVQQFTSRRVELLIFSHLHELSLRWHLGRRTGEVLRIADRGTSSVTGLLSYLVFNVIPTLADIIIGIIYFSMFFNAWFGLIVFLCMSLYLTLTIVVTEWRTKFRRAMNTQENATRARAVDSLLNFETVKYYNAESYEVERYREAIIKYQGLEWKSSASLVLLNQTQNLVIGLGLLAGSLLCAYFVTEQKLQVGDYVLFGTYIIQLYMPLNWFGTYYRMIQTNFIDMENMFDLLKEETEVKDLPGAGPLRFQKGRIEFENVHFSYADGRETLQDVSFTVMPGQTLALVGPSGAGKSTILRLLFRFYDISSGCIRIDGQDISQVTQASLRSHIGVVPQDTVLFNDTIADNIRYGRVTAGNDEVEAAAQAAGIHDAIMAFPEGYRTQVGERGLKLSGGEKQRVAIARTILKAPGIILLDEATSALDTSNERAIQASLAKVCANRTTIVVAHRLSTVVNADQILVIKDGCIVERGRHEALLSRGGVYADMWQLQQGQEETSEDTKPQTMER
hiPSC survival: increases survival of single human iPS cells | survival enhancement, % at 20 µM | AID 602274 | hiPSC single-cell survival, ATPlite luminescence; 100% = ROCK inhibitor wells, 0% = DMSO | actives 0.044% (n = 360,000); in the data active means survival enhancement above about 18%;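 further: cells exposed to compounds for 16 hours before the ATP read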
ANO1 block: inhibitors of mouse TMEM16A calcium-activated chloride channel; HEK293 TMEM16A/YFP iodide influx fluorescence, ionomycin; actives 1.2% (n = 310,000); Q8BHY3; normalized B-score (activity score, 25-100; higher = stronger inhibition) at 10 µM; AID 588511;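 active means ratio plate-corrected score three or more library SD toward inhibition, starting fluorescence score within five deviations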;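 further: score derived from kinetic fluorescence span divided by baseline fluorescence per well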
ABCB6 inh CP1: human ABCB6 transporter inhibition; shares compounds with ABCB6 inh 2; K562-ABCB6 porphyrin accumulation, flow cytometry, 1 h; hits give low values; ratio response (% of DMSO), % at 10 µM; 700 tested, under 10 active; AID 602430;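 active means repeat-averaged ratio response below 75% of DMSO, the collection mean minus 3 SD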;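 further: median porphyrin fluorescence at 575 nm with 488 nm excitation from mitochondria; lower ratio means less porphyrin signal so ABCB6 inhibition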
K562 vector FC: counter-screen for ABCB6 inhibitors: effect in vector-only K562 cells | shares compounds with ABCB6 inh 2 | K562 empty-vector cells, flow cytometry fluorescence, 1 h | percent response (fluorescence), % at 100 µM | 25 tested, under 10 active | AID 624484;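 active means compounds whose half-maximal effective concentration is below 100 µM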
* = called active by the depositor; i = inactive; nt = no result given. Rows were chosen to be rich in hits. Some 1.5% of all compounds tested hit in one or more screens of this group.

SMILES	TMEM16A act	DAGLB inhibitor	ABCB6 inh 2	hiPSC survival	ANO1 block	ABCB6 inh CP1	others
COCCn1c(SC(C)C(=O)Nc2ncc(Cl)cc2Cl)nc2ccccc21 (stereo unspecified)	i	-2	102	-2	i	nt
CS(=O)(=O)N1CCCC(C(=O)Nc2ccc(F)c(F)c2)C1 (stereo unspecified)	i	1	95	0	nt	nt
COc1cc(NC(=O)CCc2nnc3ccc(N4CCC(C)CC4)nn23)cc(OC)c1	i	0	101	0	i	nt
CCCCc1ccc(S(=O)(=O)NC(=O)C2(C)CCN2C(=O)Cc2ccccc2)cc1 (stereo unspecified)	nt	nt	100	5	nt	97
CC(OC(=O)c1ccc(=O)n(Cc2ccccc2)n1)C(=O)Nc1cccc(Cl)c1 (stereo unspecified)	i	1	68*	0	i	101
Cc1onc(-c2ccccc2)c1C(=O)Nc1nc2c(s1)CCCC2	i	-2	94	2	i	nt
Cc1ccc(NC(=O)c2nc(S(=O)(=O)Cc3ccccc3C)ncc2Cl)cc1C	i	4	48*	0	i	nt	K562 vector FC=254
COCCN(C(=O)CNC(=O)c1ccco1)C(C(=O)NC1CCCC1)c1ccc(F)cc1 (stereo unspecified)	i	-2	95	0	i	nt
CCOc1ccccc1NC(=O)c1nc(S(=O)(=O)Cc2ccccc2)ncc1Cl	i	-3	44*	12	i	nt	K562 vector FC=276
CC(=O)c1cccc(-c2ccnc3c2CC(C(=O)NCc2ccccc2)O3)c1 (stereo unspecified)	nt	nt	99	-3	nt	nt
CC(OC(=O)c1ccccc1C(=O)O)c1ccccc1 (stereo unspecified)	i	0	89	-1	nt	nt
O=[N+]([O-])c1ccc(OCCn2cncn2)cc1	i	2	63*	0	i	100
COc1cccc2cc(-c3nnc(SCC(=O)Nc4ccc(NC(C)=O)cc4)n3C)oc12	i	2	99	0	i	nt
COc1ccc(N2CCN(c3ncccc3C#N)CC2)cc1	i	0	74*	0	i	101
CCOc1ccccc1N(C)C(=O)c1sc2ncn(CC(=O)N3CCCCC3C)c(=O)c2c1C (stereo unspecified)	i	-1	172	0	i	100
CCn1cc(/C=C(\NC(=O)c2ccccc2OC)C(=O)N2CCN(C)CC2)c2ccccc21	i	0	101	0	i	nt
Cc1nc2c(C(=O)N3CCN(C)CC3)cnn2c(C)c1Cc1ccc(Cl)cc1	i	1	99	6	i	100
O=C(Oc1ccc2c(=O)c(Oc3ccc4ccccc4c3)coc2c1)c1cncc(Br)c1	i	-4	73*	0	i	102
COCCCNC(=O)CCc1nnc2ccc(N3CCC(C)CC3)nn12	i	-3	94	0	i	102
Cc1ccc(S(=O)(=O)C2(C(=O)N3CCN(c4ccccc4F)CC3)CC2)cc1	i	1	72*	-1	i	101
CCOC(=O)N1CCN(C(=O)C[C@@H]2C[C@@]3(C(=O)OC)CCCCC=C3N(Cc3ccc(Cl)cc3Cl)C2=O)CC1	nt	nt	79	0	nt	nt
COC(=O)C1=C(C)N(Cc2ccccc2)C(=O)N[C@H]1c1ccc(Br)cc1	i	1	98	2	i	nt
CCOCCn1c(N2CCN(c3ccc(OC)cc3)CC2)nc2c1c(=O)[nH]c(=O)n2C	i	-2	72*	3	i	99
COc1ccc(Cl)cc1C(=O)CSc1nnnn1C1CCCC1	i	-9	93	1	i	nt
O=C(Cc1cccs1)N1CCC(c2nc3c(nnn3Cc3ccccc3Cl)c(=O)[nH]2)CC1	i	1	64*	0	i	100
SMILES	TMEM16A act	DAGLB inhibitor	ABCB6 inh 2	hiPSC survival	ANO1 block	ABCB6 inh CP1	others
CC1(C(=O)NS(=O)(=O)c2ccc(Br)cc2)CCN1C(=O)CCc1ccccc1 (stereo unspecified)	nt	nt	97	-1	nt	nt
Cc1ccc(F)c(S(=O)(=O)NC(=O)C2(C)CCN2C(=O)Cc2cc(F)ccc2F)c1 (stereo unspecified)	nt	nt	102	2	nt	98
O=c1c2c(nc(NCCO)n1CC1CCCCC1)-c1ccccc1CC21CCCC1	i	-5	61*	-2	i	100
Cc1ccc(NC(=O)COC(=O)C2CCC2)cc1S(=O)(=O)N1CCOCC1	i	1	98	3	nt	nt
Nc1nonc1-n1nncc1-c1ccccc1	i	4	6.0*	0	i	100
CC1=NN(C(=O)c2csc(C)c2)C(O)(C(F)(F)F)C1 (stereo unspecified)	i	-1	95	3	i	nt
CCN(CC)CCNC(=O)CCc1nnc2ccc(N3CCC(C)CC3)nn12	i	0	99	-1	i	103
Cc1ccccc1S(=O)(=O)NC(=O)C1(C)CCN1C(=O)CCc1ccc(Cl)cc1Cl (stereo unspecified)	nt	nt	97	-1	nt	97
CC(C)N1CC(C(=O)Nc2ccc(Cl)cc2Cl)CC1=O (stereo unspecified)	nt	-2	96	3	nt	nt
O=C(CCc1nnc2ccc(N3CCC4(CC3)OCCO4)nn12)N1CCCCC1	i	0	97	0	i	96
O=C(COC(=O)c1ccc[nH]c1=O)Nc1cc(S(=O)(=O)N2CCCCCC2)ccc1Cl	i	1	98	0	nt	nt
N#Cc1cccc(NC(=O)N2CCC(c3nc4c(nnn4Cc4cccc(Cl)c4)c(=O)[nH]3)CC2)c1	i	2	90	0	i	98
CCOC(=O)c1ccc(NC(=O)c2nc(S(=O)(=O)Cc3ccccc3)ncc2Cl)cc1	i	2	46*	20*	i	nt	K562 vector FC=231
Cc1[nH]n(-c2ccc([N+](=O)[O-])cc2)c(=O)c1C=NCC1CCCO1 (stereo unspecified)	i	nt	93	0	i	nt
Cc1cc(C)cc(OCC(O)CN2CCN(C(=O)c3ccco3)CC2)c1 (stereo unspecified)	i	-2	96	0	i	nt
CCOC(=O)C1CCN(Cc2ccc(F)c(Br)c2)CC1	i	-4	69*	-2	i	99
CC1(C)CC(=O)C(C2C3=C(CC(C)(C)CC3=O)Oc3ccc4ccccc4c32)C(=O)C1 (stereo unspecified)	i	8	74*	-1	i	102
COc1ccc(-c2nnc(SCC(=O)N3CCc4ccccc4C3)o2)cc1	i	-2	56*	2	i	101
Cc1ccc(C)c(S(=O)(=O)N2CCCC2CNC(=O)C(=O)NC2CCCC2)c1 (stereo unspecified)	i	1	95	0	i	nt
